Source: PubChem BioAssay (National Center for Advancing Translational Sciences (NCATS))
TGFb SMAD3 inh: inhibitors of TGF-b signaling | 410,000 tested, 1.2% active | Potency, µM (top dose mostly 46.1 µM), for the others: top-dose activity, negative = inhibition, hits mostly inhibitors | HepG2 CAGA-GFP TGF-b/SMAD3 reporter, GFP fluorescence, 18 h; TGF-beta stimulated, 500 pg/mL final; also: potency is read from the fitted curve at half-maximal effect; % is scaled to controls: 0 for no effect and ±100 for the full control effect; nearly all actives have a fitted effect of over 65% in size
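First, reporter cells (HEPG2 CAGA-GFP) rested 2 h at 37 degrees C. Next, compounds were pinned in and TGF-beta added to 500 pg/mL final. After 18 h, GFP was imaged per cell and summed per well.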
IL-1B inflam inh: blocks inflammasome-driven IL-1 beta release; THP-1 LPS/ATP IL-1B secretion, AlphaLISA, 16 h; stronger effect = lower value; 360,000 tested, 4.7% active; activity change, % at 57.5 µM; in the data active = activity change below about -50%; inconclusive = mostly about -30% to -49%; also: % is scaled to controls: 0 for no effect and ±100 for the full control effect
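THP-1 cells pretreated 1 hr with compounds (up to 57.5 uM final), then stimulated with LPS (250 ng/mL final) plus ATP (1.25 mM final); secreted IL-1B measured by AlphaLISA after 16 hr, decreased signal indicating inhibition.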
TDP1 block: TDP1 (human) enzyme inhibition. Q9NUW8. recombinant TDP1, AlphaScreen DNA substrate cleavage. Potency, µM (doses to about 130 µM), for the others: at the top dose activity change, negative = inhibition, usual class: inhibitors. 350,000 tested, 0.28% active. AID 485290; also: potency is read from the fitted curve at half-maximal effect; % is scaled to controls: 0 for no effect and ±100 for the full control effect; nearly all actives have a fitted effect of over 40% in size
Target sequence (Q9NUW8 whole entry, looked up): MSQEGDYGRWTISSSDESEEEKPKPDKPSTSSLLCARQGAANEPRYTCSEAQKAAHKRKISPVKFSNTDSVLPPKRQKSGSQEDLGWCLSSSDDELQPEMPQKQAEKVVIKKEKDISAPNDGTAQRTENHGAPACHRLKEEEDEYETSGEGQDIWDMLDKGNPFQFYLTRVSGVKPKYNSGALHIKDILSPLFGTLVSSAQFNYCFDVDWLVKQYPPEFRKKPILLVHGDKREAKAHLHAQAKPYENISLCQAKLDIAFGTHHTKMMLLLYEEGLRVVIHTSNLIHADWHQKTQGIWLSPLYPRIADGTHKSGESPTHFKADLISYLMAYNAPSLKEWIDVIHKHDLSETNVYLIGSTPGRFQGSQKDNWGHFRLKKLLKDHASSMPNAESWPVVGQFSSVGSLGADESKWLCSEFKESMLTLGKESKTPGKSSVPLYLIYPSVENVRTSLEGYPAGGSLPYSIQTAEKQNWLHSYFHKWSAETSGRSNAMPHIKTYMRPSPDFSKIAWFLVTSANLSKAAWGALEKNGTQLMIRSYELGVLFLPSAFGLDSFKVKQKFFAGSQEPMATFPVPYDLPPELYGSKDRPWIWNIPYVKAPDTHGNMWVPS
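Enzyme-compound mixtures sat 15 min at room temperature, followed by a 5 min reaction with 15 nM final substrate and 10 min with AlphaScreen beads. Recombinant human Tdp1 was used at 1 nM final.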
TDP1 cell CPT: DT40-hTDP1 cell growth loss with CPT; chicken DT40 Tdp1-/-;hTDP1 cells + 20 nM CPT, ATP luminescence, 48 h; Potency, µM (series often up to 46.2 µM), for inactives: at the top dose activity change, negative = growth inhibition, most hits filed as inhibitors; 420,000 tested, 12% active; also: potency is read from the fitted curve at half-maximal effect; % is scaled to controls: 0 for no effect and ±100 for the full control effect; nearly all actives have a fitted effect of over 55% in size
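Chicken DT40 Tdp1-/- cells stably complemented with human TDP1 were seeded at 400 cells/well in medium containing 20 nM camptothecin, exposed to pin-transferred compounds, and grown at 37 °C for at least 48 hr. Viability was read as ATP luminescence.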
TDP1 cell noCPT: qHTS for Inhibitors of human tyrosyl-DNA phosphodiesterase 1 (TDP1): qHTS in cells in absence of CPT; DT40 Tdp1-/- hTDP1 cells, no CPT, ATP luminescence, 48 h; Potency, µM (highest dose often 46.2 µM), for the others: at the top dose activity change, negative = growth inhibition, actives largely listed as inhibitors; 420,000 tested, 15% active; also: potency is read from the fitted curve at half-maximal effect; % is scaled to controls: 0 for no effect and ±100 for the full control effect; nearly all actives have a fitted effect of over 55% in size
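DT40 Tdp1-/-;hTDP1 cells, no CPT (DMSO vehicle only), 400 cells/well; compounds pin-transferred; ≥48 hr, 37 °C; CellTiter-Glo 30 min RT dark, luminescence read.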
HepG2 tox: HepG2 cytotoxicity, counter-screen for TGF-b inhibitors | Potency, µM (doses to about 46.1 µM), inactives show at the top dose activity change, negative = cytotoxicity, actives largely listed as cytotoxic | HepG2 CAGA-GFP viability, ATP luminescence, 18 h | 410,000 tested, 0.76% active; also: potency is read from the fitted curve at half-maximal effect
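CellTiter-Glo luminescence gave cytotoxicity after 18 hours at 37 degrees C. The cells were HepG2 CAGA-GFP in 1% FBS DMEM, stimulated with 500 pg/mL TGF-beta after compound addition. %Activity was normalised to no-cell wells (complete cell-killing) and DMSO (no toxicity), and curves were fitted and classified.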
Active calls of the source: *; [ ] = another dose, or the depositor's remark. This is a sample that favours compounds with a hit; in the whole collection about 19% have one here. Unless noted, calls follow the shape of the dose curve; as a rule, active = well fitted curve in the direction sought with a large enough effect; inconclusive = small, poorly fitted or top-dose-only effect, or another doubt; inactive = no such curve, though single readings can be large; an effect the other way counts as inactive or inconclusive.

For COCCCNC(=O)C[C@H]1C[C@H](C(=O)N2CCCCC2)[C@@]2(C)c3[nH]c4cc(-c5ccco5)ccc4c3CCN2C1=O the results were TGFb SMAD3 inh inconclusive, IL-1B inflam inh -12, TDP1 block 1%[56.1 µM], TDP1 cell CPT 16µM*, TDP1 cell noCPT inconclusive and HepG2 tox -22%.
`CN1/C(=C\C(=O)COC(=O)CNC(=O)c2ccccc2F)C(C)(C)c2ccccc21` gave TGFb SMAD3 inh 2%, IL-1B inflam inh 16, TDP1 block 1%, TDP1 cell CPT 13%, TDP1 cell noCPT -15% and HepG2 tox 0%.
N#Cc1cccc(-n2c(-c3ccccc3)nnc2-c2ccccc2)c1C#N was read as TGFb SMAD3 inh 22%, IL-1B inflam inh inconclusive, TDP1 block 4%, TDP1 cell CPT inconclusive, TDP1 cell noCPT inconclusive and HepG2 tox -23%.
COc1ccc2c(c1)c1c(c(=O)n(-c3ccc(OC)c(OC)c3)c(=O)n1CC(=O)N1CCCC1)n2C was read as TGFb SMAD3 inh 2%, TDP1 block 6%, TDP1 cell CPT -10%, TDP1 cell noCPT -10% and HepG2 tox -12%.
Cc1ccc2c(c1)nnn2C1CCN(CC(=O)Nc2ccc3c(c2)OCCO3)CC1 was read as TGFb SMAD3 inh -5%, IL-1B inflam inh -14, TDP1 block 8%, TDP1 cell CPT 5%, TDP1 cell noCPT -8% and HepG2 tox -20%.
Cc1ccc(-c2nc3ccc(Cl)cn3c2Cc2ccsc2)cc1 was read as TGFb SMAD3 inh inconclusive, IL-1B inflam inh 5, TDP1 cell CPT inconclusive, TDP1 cell noCPT inconclusive and HepG2 tox -17%.
`COc1ccccc1N1CCN(Cc2nc(-c3ccc(F)cc3)oc2C)CC1` gave TGFb SMAD3 inh inconclusive, IL-1B inflam inh -2, TDP1 block 5%, TDP1 cell CPT inconclusive, TDP1 cell noCPT 18µM* and HepG2 tox -21%.
COc1ccc(CC(=O)N2CCc3cc(OC)c(OC)cc3C2COc2ccc(OC)cc2)cc1 (centres undefined) was read as TGFb SMAD3 inh -4%, TDP1 block 13%, TDP1 cell CPT inconclusive, TDP1 cell noCPT 16µM* and HepG2 tox -52%.
COc1ccc(CCNC(=O)c2cc(-c3ccccc3)c(N3CCOCC3)s2)cc1OC was read as TGFb SMAD3 inh 3%, IL-1B inflam inh -11, TDP1 cell CPT 21µM*, TDP1 cell noCPT 16µM* and HepG2 tox -3%.
Screening CCC(=O)NC(c1cc(Cl)c2cccnc2c1O)C(C)C (centres undefined) returned TGFb SMAD3 inh 2.8µM*, TDP1 block 1% and HepG2 tox -42%.
CCC(Sc1nc(=O)cc(N)n1-c1cccc(C)c1)C(=O)Nc1cc(C)on1 (centres undefined) was read as TGFb SMAD3 inh 3.5µM*, IL-1B inflam inh 6, TDP1 block 7%, TDP1 cell CPT -22%, TDP1 cell noCPT inconclusive and HepG2 tox -7%.
`COC(=O)CCC(=O)NC(=S)Nc1sc(C)c(C)c1C(N)=O` gave TGFb SMAD3 inh 11µM*, IL-1B inflam inh 5, TDP1 block -1%, TDP1 cell CPT 0.16µM*, TDP1 cell noCPT 0.15µM* and HepG2 tox -36%.
Screening O=C(C[n+]1cccc2cc(Cl)ccc21)c1ccc2c(c1)CCCC2 returned TGFb SMAD3 inh 4%, TDP1 cell CPT -24%, TDP1 cell noCPT -5% and HepG2 tox -21%.
`O=C(CN1C(=O)COc2ccc(S(=O)(=O)N3CCOCC3)cc21)NCc1ccc(Cl)cc1` gave TGFb SMAD3 inh inconclusive, TDP1 block -5%, TDP1 cell CPT -26%, TDP1 cell noCPT -9% and HepG2 tox -3%.
Screening Cc1ccc(/C=N/NC(=O)c2ccncc2)s1 returned TGFb SMAD3 inh 0%, IL-1B inflam inh 22, TDP1 block 6%, TDP1 cell CPT 6.5µM*, TDP1 cell noCPT 15µM* and HepG2 tox 7%.
Screening Cc1cccc(NC(=O)c2oc3ccccc3c2NC(=O)Cc2coc3cc(C)cc(C)c23)c1 returned TGFb SMAD3 inh inconclusive, TDP1 block 5%, TDP1 cell CPT inconclusive, TDP1 cell noCPT inconclusive and HepG2 tox -13%.
For COCCCNc1nc(NCc2cccc(Cl)c2)c2cnn(C)c2n1 the results were TGFb SMAD3 inh -15%, TDP1 block 6%, TDP1 cell CPT inconclusive, TDP1 cell noCPT 18µM* and HepG2 tox -23%.
Screening Cc1c(C(=O)O)c(C(=O)O)c2n1CCS2 returned TGFb SMAD3 inh -2%, IL-1B inflam inh 30, TDP1 block -8%, TDP1 cell CPT -7%, TDP1 cell noCPT -10% and HepG2 tox -57%.
`COc1cccc(CN2CC(C(=O)NCCOc3cccnc3)CCC2=O)c1` (centres undefined) gave TGFb SMAD3 inh 10%, IL-1B inflam inh 0, TDP1 block 3%, TDP1 cell CPT -25%, TDP1 cell noCPT -20% and HepG2 tox -1%.
OC1(c2ccc(OC(F)F)cc2)CSC(=Nc2cccnc2)N1Cc1ccco1 (centres undefined) was read as TGFb SMAD3 inh -17%, IL-1B inflam inh -77*, TDP1 block 6%, TDP1 cell CPT -76%, TDP1 cell noCPT -88% and HepG2 tox -21%.
CCc1cccc(NC(=O)CSc2nnc(-c3cc4occc4n3C)n2-c2ccccc2C)c1 was read as TGFb SMAD3 inh -19%, TDP1 block 9%, TDP1 cell CPT inconclusive, TDP1 cell noCPT inconclusive and HepG2 tox -7%.
`COc1ccc(NC(=O)c2sc3nc(N4CCOCC4)c4c(c3c2N)CC(C)(C)OC4)cc1` gave TGFb SMAD3 inh 0%, IL-1B inflam inh -16, TDP1 block 3%[56.1 µM], TDP1 cell CPT -29%, TDP1 cell noCPT 11% and HepG2 tox 1%.
CCCCOC(=O)c1ccc(Nc2ncnc3nc[nH]c23)cc1 was read as TGFb SMAD3 inh -4%, IL-1B inflam inh 13, TDP1 block 5%, TDP1 cell CPT 2%, TDP1 cell noCPT -13% and HepG2 tox 0%.
